# Assay outcomes deposited in PubChem by Johns Hopkins Ion Channel Center.
# TMEM16A act: mouse TMEM16A channel activation, primary screen; Q8BHY3; HEK293 TMEM16A/YFP-H148Q/I152L, iodide quench fluorescence; hits give low values; B-score at 10 µM; actives 0.3% (n = 340,000); AID 623877;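 active = fluorescence-ratio B-score plate-corrected deviation score at least 3 library SD below zero, with starting fluorescence score within 5 deviations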;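 note: channel opened by trigger with iodide after compound preincubation; score built on the fluorescence ratio of max minus min over baseline; more negative score means more quench and so TMEM16A activation or potentiation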
# CHT block: inhibitors of human choline transporter CHT | CHT-expressing cells, membrane potential dye, choline response; hits give low values | actives 0.86% (n = 310,000) | B-score at 10 µM | AID 488975;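 active = B-score over 3 SD under the library average, and starting fluorescence ratio not unusually high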;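 note: choline stimulus applied at its EC90 after an EC20 pre-addition; B-score computed on integrated fluorescence ratio after choline addition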
# Target sequence (Q9GZV3 whole entry, looked up): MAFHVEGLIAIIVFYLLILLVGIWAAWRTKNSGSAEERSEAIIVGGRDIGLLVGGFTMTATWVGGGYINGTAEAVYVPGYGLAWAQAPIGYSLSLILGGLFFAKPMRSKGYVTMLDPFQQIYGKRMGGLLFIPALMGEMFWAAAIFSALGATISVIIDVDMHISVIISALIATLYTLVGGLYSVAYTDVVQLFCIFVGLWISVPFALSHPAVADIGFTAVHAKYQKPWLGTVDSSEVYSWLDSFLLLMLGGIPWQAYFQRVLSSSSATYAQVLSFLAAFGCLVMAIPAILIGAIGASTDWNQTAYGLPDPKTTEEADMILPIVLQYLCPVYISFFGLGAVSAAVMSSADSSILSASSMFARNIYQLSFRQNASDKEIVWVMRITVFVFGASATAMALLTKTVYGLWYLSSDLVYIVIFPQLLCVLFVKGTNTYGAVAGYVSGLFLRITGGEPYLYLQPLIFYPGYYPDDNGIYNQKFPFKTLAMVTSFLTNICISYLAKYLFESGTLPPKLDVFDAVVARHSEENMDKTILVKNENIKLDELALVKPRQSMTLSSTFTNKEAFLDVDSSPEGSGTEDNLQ
# CHT PAM: allosteric activators of human choline transporter CHT. Q9GZV3. CHT-expressing cells, membrane potential dye, choline EC20; hits give high values; LV-AA mutant CHT in HEK293 cells. B-score at 10 µM. actives 0.49% (n = 310,000);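 active = initial fluorescence not abnormally high and integrated response B-score, plate-corrected, over 3 SD above library mean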
# TMEM16A inh: mouse TMEM16A channel inhibition, primary screen. HEK293 TMEM16A/YFP iodide influx fluorescence, ionomycin. normalized B-score (activity score, 25-100; higher = stronger inhibition) at 10 µM. actives 1.2% (n = 310,000);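 active = ratio plate-corrected score three or more library SD toward inhibition, starting fluorescence score within five deviations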;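 note: score derived from kinetic fluorescence span divided by baseline fluorescence per well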
# TMEM16A reconf: re-confirmation of mouse TMEM16A chloride channel inhibitors; actives 39% (n = 2,300); shares compounds with TMEM16A inh; inhibition, % at 10 µM; AID 652189; HEK293 TMEM16A/YFP-H148Q, iodide quench fluorescence; ionomycin added to raise cell calcium;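 active = mean duplicate percent inhibition, scaled so buffer wells are 0 and the reference blocker 100, over three buffer SD above buffer mean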
# HEK293 Ca mobil: alters calcium mobilization in TMEM16A HEK293 cells, counter-screen; shares compounds with TMEM16A inh; TMEM16A/YFP HEK293, Fluo4 calcium mobilization; calcium response (% of ionomycin), % at 10 µM; actives 2% (n = 2,300);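 active = duplicate-averaged calcium signal over 20% of the ionomycin maximum, relative to buffer baseline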;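 note: each well's signal is peak minus trough fluorescence divided by its pre-addition baseline; 0% = buffer wells and 100% = ionomycin wells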
# YFP-HEK293 quench: parental YFP-HEK293 iodide quench counter-screen activity; 2,300 tested, under 10 active; shares compounds with TMEM16A inh; YFP ratio F(max-min)/F0 at 10 µM; ionomycin;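 active = yellow fluorescent protein signal ratio exceeding the buffer control mean by over 5 SD of those controls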;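 note: ratio is mean of duplicate wells from kinetic YFP trace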
# ClC-1 inh: selectivity of TMEM16A inhibitors: inhibition of rat ClC-1 chloride channel; 2,300 tested, under 10 active; ratio percent, % at 10 µM; shares compounds with TMEM16A inh; CHO ClC-1-YFP, iodide influx fluorescence quench; iodide control reads 0, buffer control 100;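 active = duplicate-mean ratio percent above the mean of iodide-only control wells, which defines zero, plus 5 of their SD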;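 note: higher percent means stronger block of ClC-1 iodide influx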
# Starred values were filed as active, the others as inactive; i = inactive; nt = no result shown. This is a sample that favours compounds with a hit; in the whole collection about 2.3% have one here.
SMILES,TMEM16A act,CHT block,CHT PAM,TMEM16A inh,TMEM16A reconf,HEK293 Ca mobil,YFP-HEK293 quench,ClC-1 inh
N#Cc1ccccc1OCC(=O)OCC(=O)N1CCN(C(=O)c2ccco2)CC1,i,i,i,i,nt,nt,nt,nt
CN(Cc1ccccc1)C(=O)CSc1nc2cc(C(=O)N3CCC(C(N)=O)CC3)ccc2c(=O)n1-c1ccccc1,nt,i,i,i,nt,nt,nt,nt
Cc1c(C(=O)OCC(=O)Nc2c(C)n(C)n(-c3ccccc3)c2=O)oc2ccccc12,i,i,i,i,nt,nt,nt,nt
O=C(OC1CCN(c2ncc(C(F)(F)F)cc2Cl)CC1)c1ccc(Cl)cc1,i,i,i,i,nt,nt,nt,nt
CCCC/C(O)=C1\C(=O)CC(C)(C)CC1=Nc1ccccc1OC,i,i,i,25*,i,i,-1.1,-4
Cc1cc(C)n(-c2nc3sc4c(c3c3nnc(SC(C)C)n23)CC(C)(C)OC4)n1,i,i,i,100*,i,i,-1,-7
Cc1cccc(Cn2c(Sc3nc(C)cs3)nc3c2c(=O)[nH]c(=O)n3C)c1,i,i,i,100*,i,i,-1,-12
CCN(CC)C(=O)C1CCCN(c2ccc([N+](=O)[O-])cc2/C=N/NC(=O)c2cccc(Br)c2)C1 (stereo unspecified),i,i,i,100*,i,i,-0.86,-12
CCO/C(C)=C1\C(=O)Nc2ccccc21,i,i,i,i,nt,nt,nt,nt
[O-][N+]1=c2ccc(Nc3ccccc3)cc2=NC12CCCCC2,i,i,i,i,nt,nt,nt,nt
COc1ccccc1N1CCN(C(=O)c2ccc(-c3nc4ccccc4s3)o2)CC1,i,nt,nt,nt,nt,nt,nt,nt
CCC(C(=O)OCC(=O)Nc1ccc(Cl)c(S(=O)(=O)N(C)C)c1)c1ccccc1 (stereo unspecified),i,i,i,25*,20%*,i,-1.2,-6
Cn1c(CN2CCOCC2)nnc1SCC(=O)Nc1cccc(C(F)(F)F)c1,i,i,i,i,nt,nt,nt,nt
CN1CCN(c2ccc([N+](=O)[O-])cc2C(=O)N2CCOCC2)CC1,i,i,i,i,nt,nt,nt,nt
O=C(CN1C(=O)C(=O)N(C2CCCC2)C1=O)Nc1ccc(OC(F)F)cc1,i,nt,nt,nt,nt,nt,nt,nt
C=CCNC(=O)c1onc(CSc2ccncc2)c1C(=O)NCC=C,i,i,i,i,nt,nt,nt,nt
CC(C)CCC[C@@H](C)[C@H]1CC[C@H]2[C@@H]3C(=O)C=C4C[C@@H](O)CC[C@]4(C)[C@H]3CC[C@]12C,i,i,i,i,nt,nt,nt,nt
Cc1cccc(NC(=O)c2ccc(CN3CCN(Cc4ccccc4)CC3)cc2)c1,i,i,i,25*,i,i,-0.87,-12
COc1ccc(S(=O)(=O)NCC2CCCN(C(=O)c3sccc3C)C2)cc1 (stereo unspecified),i,i,i,i,nt,nt,nt,nt
CCc1cccc(NC(=O)CS(=O)Cc2nc(-c3ccc(C)cc3)oc2C)c1 (stereo unspecified),i,i,i,i,nt,nt,nt,nt
CC(=O)N(C)c1ccc(NC(=O)C(c2ccccc2)c2ccccc2)cc1,i,i,i,i,nt,nt,nt,nt
CCOC(=O)c1c(C)[nH]c(C(=O)OC/C(O)=C(\C#N)c2nc3ccccc3[nH]2)c1C,-7.5*,i,i,100*,i,i,-0.93,0
COc1ccc(OC)c(C(=O)CSc2nccc(-c3ccc(Br)cc3)n2)c1,i,i,i,i,nt,nt,nt,nt
O=C(COC(=O)c1ccc(O)cc1)Nc1cccc(S(=O)(=O)N2CCCCC2)c1,i,i,i,25*,i,i,-1.1,-20
CC(=O)c1ccc(NC(=S)NNC(=O)c2ccncc2)cc1,i,i,i,i,nt,nt,nt,nt
SMILES,TMEM16A act,CHT block,CHT PAM,TMEM16A inh,TMEM16A reconf,HEK293 Ca mobil,YFP-HEK293 quench,ClC-1 inh
CC(CCC(=O)NN)C1CCC2C3CCC4CC(O)CCC4(C)C3CCC12C (stereo unspecified),i,nt,nt,nt,nt,nt,nt,nt
COc1ccc(CCCc2nnc(SCC(=O)Nc3cccc(C)c3)o2)cc1,i,i,i,25*,18%*,i,-1,-14
Cc1cc(N=Nc2ccccc2C(=O)O)c(C)c(C)c1O,i,i,i,i,53%*,i,-1.2,-18
CN(C)S(=O)(=O)c1ccc(N2CCCC2)c(C(=O)Nc2nc3c(ccc4ccccc43)s2)c1,i,i,i,i,i,i,-1.4,-11
COc1ccccc1NC(=O)COc1ccc(/C=N/NC(=O)CSCc2ccc(Cl)cc2)cc1,i,i,i,100*,18%*,i,-1.1,4
O=C(CN1CCC(c2nc3ccccc3s2)CC1)N1CCCCC1,i,i,i,i,nt,nt,nt,nt
CCC1SC2=NC(C)=C(C(=O)OCC(C)C)C(/C=C/c3ccccc3OC)N2C1=O (stereo unspecified),i,i,i,100*,i,i,-1.1,-16
Cc1cc(-n2cnnn2)cc(C)c1S(=O)(=O)N(C)c1ccccc1,i,i,i,i,nt,nt,nt,nt
COc1cccc(NC(=O)Cc2nnc(SCC(=O)NC3CCCCC3)n2C)c1,i,i,i,i,nt,nt,nt,nt
Cc1ccc(S(=O)(=O)c2c(C)nn(C(C)(C)C)c2OC(=O)C(C)(C)C)cc1,i,i,i,100*,i,i,-0.99,-18
CCC(C)N1C(=O)c2ccccc2C1C(=O)NC1CCCCCC1 (stereo unspecified),i,i,i,25*,i,i,-1.1,-17
Cc1cc2cc(CNC(=S)NC3CCCCC3)ccc2n1C,i,i,i,i,nt,nt,nt,nt
CCOC(=O)C(=O)N(CC)C1CCS(=O)(=O)C1 (stereo unspecified),i,i,i,100*,i,i,-1,-17
CCN(CC)CCNC(=O)CS(=O)Cc1nc(-c2ccc(C)cc2)oc1C (stereo unspecified),i,i,i,i,i,i,-0.92,-8
COc1cc(-c2noc(C)c2C#Cc2ccsc2)cc(OC)c1OC,i,i,i,100*,28%*,i,-1.4,-5
C/C(N)=C(/C#N)C(=O)COC(=O)C1CCC(C(C)(C)C)CC1 (stereo unspecified),i,i,i,25*,28%*,i,-1,-41
